Laboratory results from ChEMBL document CHEMBL3433997, “St. Jude Leishmania screening dataset” (2016).

target: Hexose transporter 1 (Plasmodium falciparum) (UniProt O97467); assay: ST_JUDE_LEISH: Cytotoxicity at 2uM final concentration against transgenic Leishmania Mexicana promastigotes LmPfHT that are glucose transport deficient and complemented with the Plasmodium falciparum hexose transporter. Activity is measured by DNA content using SYBR green in vitro; type: functional

Compound	inhibition
CC(C)Nc1ccc(Nc2ccnc3cc4ccccc4cc23)cc1	4.38%
O=C(/C=C/c1ccc(Cl)c(Cl)c1)NCCCCCN1CCCC(CNC(=O)/C=C/c2ccccc2)C1 (stereo not given)	-0.44%
O=C(NC1CCN(c2ccnc3cc(Cl)ccc23)C1)c1ccc(F)cc1F (stereo not given)	5.62%
O=S(=O)(c1csc2ccccc12)N(CCC(O)(C(F)(F)F)C(F)(F)F)Cc1cccc(O)c1	-2.19%
COc1cc(Cl)c(C)cc1-n1cc(C(=O)c2cc(Br)ccc2O)cc(C#N)c1=O	-1.65%
COc1ccc2ncc(F)c(CCN3CCC(NCc4cc(Br)c5c(c4)OCCO5)CC3)c2n1	31.4%
O=C(N1CCN(c2cccc(C(F)(F)F)c2)CC1)C(Cl)(Cl)Cl	5.03%
CC(=O)Nc1ccc(C(=O)Nc2cccc(-c3ccc(-c4nc5cc(F)ccc5[nH]4)cc3)c2)cn1	2.17%
Cc1cc(N[C@@H](Cc2ccccc2)C(=O)Nc2ccccc2)nc(NCCc2cccnc2)n1	11%
CC(=O)Nc1ccc(CN2CCc3ccc(NS(=O)(=O)c4cccc(OCc5ccc(Cl)cc5)c4)cc3CC2)s1	-0.08%
CC(CON1C(N)=NC(N)=NC1(C)C)Cc1ccc(Cl)cc1Cl (stereo not given)	-1.29%
c1ccc(-c2cc(NCCNc3cc(-c4ccccc4)nc4ccccc34)c3ccccc3n2)cc1	6.2%
COc1ccc(CN(C)CCOc2ccc(NC(=O)c3cccc4c(=O)cc(-c5ccccc5)[nH]c34)cc2)cc1OC	0.96%
Nc1c(Cl)cc(C(O)CNCCCCCCCCCc2ccccn2)cc1Cl (stereo not given)	-0.21%
COc1ccc(NC(=O)N2CCCN(CCCCCNC(=O)/C=C/c3ccc(C(F)(F)F)cc3)CC2)cc1Cl	-1.14%
